According to ChEMBL document CHEMBL1157539, “Thousands of chemical starting points for antimalarial lead identification” (Nature, 2010):

What follows are compounds tested on Plasmodium falciparum (assay: GSK_TCMDC: Inhibition of Plasmodium falciparum Dd2 in whole red blood cells, using parasite LDH activity as an index of growth. Test compounds present at 2uM).
Assay type: functional

Compound | Inhibition
CS(=O)(=O)c1ccc(-c2cnc(N)c(-c3cccc(O)c3)c2)cc1 | 97%
CCOC(=O)CCCOc1c(OC)cc(Cc2cnc(N)nc2N)cc1OC | 7%
CCCCc1ccc2ncc(C(=O)OCC)c(O)c2c1 | 96%
FC(F)(F)c1ccc2[nH]c(-c3ccc(-c4cccc(CN5CCCCC5)c4)cc3)nc2c1.O=C(O)C(F)(F)F | 99%
CC(=O)N/N=C/[C@H](CCc1ccccc1)NC(=O)[C@H](CC(C)C)NC(=O)c1cccc(OCCN2CCOCC2)c1 | 78%
O=C(Nc1cc(Cl)cc(Cl)c1)N[C@H]1CCN(CCCCCNC(=O)C2CC2c2ccc(Cl)c(Cl)c2)C1 (some centres not stated) | 0%
COc1cccc(NC(=O)Cn2c(C)c(C(=O)C(F)(F)F)c3ccccc32)c1 | 94%

Each compound was assayed on HepG2 (assay: GSK_TCMDC: Percent inhibition of human HepG2 cell line. Test compounds present at 10uM.).
Assay type: functional

Compound | Inhibition
N#Cc1ccc(N2C[C@@H](OCc3ccccc3)C[C@H]2C(=O)NCCC(c2ccccc2)c2ccccc2)c2ccccc12 | 11%
FC(F)(F)Oc1cccc(CNc2noc(-c3sccc3Br)n2)c1 | 0%
COc1cc(Cc2cnc(N)nc2N)cc(OC)c1OC [TRIMETHOPRIM] | 0%
O=C(Nc1ccc(Cn2ncc(N3CCCNCC3)c(Cl)c2=O)cc1)Nc1cccc(SC(F)(F)F)c1.O=C(O)C(F)(F)F | 12%
Cc1cccc2nc(-c3ccc(-c4ccc(CN5CCN(CC6CCCN(C)C6)CC5)cc4)s3)[nH]c12.O=C(O)C(F)(F)F (configuration not stated) | 63%
CCCCc1cc(NCc2ccncc2)nc(Nc2cccc(OC)c2)n1 | 41%
Cc1onc(-c2c(Cl)cccc2Cl)c1C(=O)NC1=NC(C)(C)ON1c1ccccc1 | 6%
O=C(O)c1ccc(-c2c[nH]c3ncc(-c4ccc(Cl)cc4)cc23)cc1 | 39%
Cc1ccc(NC(=O)Nc2ccc(Cl)cc2)cc1-c1cccc(C(=O)Nc2ccc(F)cc2)c1 | 8%
O=C(Cn1c(CCc2cccc(F)c2F)cc(=O)c2ccccc21)N(CCN1CCCCC1)Cc1ccc(-c2ccc(C(F)(F)F)cc2)cc1.O=C(O)C(O)C(O)C(=O)O | 9%
COc1ccc(NC(=O)Nc2ccc(-c3ccc(-c4nc5cccc(C)c5[nH]4)s3)cc2)cc1 | 74%
Cc1nc(Nc2ccc(F)cc2)nc(N2CCc3ccccc3C2C)c1CO (configuration not stated) | 0%
CC(C)CC(NC(=O)c1cc2ccccc2s1)C(=O)N1CCCCCC1c1ccc(C(C)(C)C)cc1 (configuration not stated) | 23%
COc1ccc(Nc2nc(NCc3ccc(-n4ccnc4)cc3)cc(-c3ccc(OC)cc3)n2)cc1 | 8%
CSC1=NC(=Nc2ccccc2C)C2(CCC(C(C)(C)C)CC2)N1c1ccccc1Cl.I (configuration not stated) | 3%
CS(=O)(=O)CCNCc1cccc(-c2ccc3c(Nc4cc(O)c(Cl)cc4F)ccnc3c2)c1 | 9%
CC(C)COc1ccc(Cl)cc1Cc1nc(-c2nc3ccc(CN(C)C)cc3[nH]2)co1.Cl | 14%
O=C(O)C(F)(F)F.Oc1ccc(CCNc2nc(NCc3ccccc3-c3ccc(C(F)(F)F)cc3)nc(NC3CCNCC3)n2)cc1 | 12%
Cc1cc(=O)[nH]c(-n2nc(C)cc2NC(=O)C2(c3ccc(Cl)cc3)CCCC2)n1 | 30%
Cc1cc(-c2cc3nc4c(c(O)n3n2)CCCC4)c(C)o1 | 4%

Compound | Inhibition
COc1ccc(O)c(Cc2cnc3nc(N)nc(N)c3c2C)c1.O=C(O)C(F)(F)F | 56%
CN1CCN(CCCCCNc2c3ccccc3nc3ccccc23)CC1.Cl | 57%
CN1CCC[C@H]1COc1ccc(CN2CC[C@H](NC(=O)c3ccc(Cl)c(Cl)c3)C2)cc1Cl.O=C(O)C(F)(F)F | 53%
Cl.O=C(C=Cc1ccc(C(=O)Nc2ccc(C3=NCCN3)cc2)cc1)Nc1ccc(C2=NCCN2)cc1 | 0%
COc1cccc(CNC(=O)[C@H]2CNCCN2C(=O)CCCc2ccccc2)c1.O=C(O)C(F)(F)F | 56%
COc1cccc(C2CCN(CCCCNC(=O)c3ccc(NC(=O)c4ccc(Cl)cc4)cc3)CC2)c1 | 18%
COc1ccc(-c2c(-c3ccc(OCc4ccccc4)cc3O)n[nH]c2C(F)(F)F)cc1 | 49%
COc1ccc2[nH]c(/C=C/c3cccc4ccc(C)nc34)nc2c1 | 25%
Cc1cc(=NN=Cc2ccccc2F)c2cc(F)ccc2[nH]1 | 9%
COC(=O)c1c(C#N)c(OC)cc(O)c1CSC[C@H](Nc1nc(-c2ccc([N+](=O)[O-])cc2)cs1)C(=O)NCCN1CCCCC1 | 5%
COc1ccc2nc(C)cc(N/N=C/c3ccc([N+](=O)[O-])o3)c2c1 | 18%
O=C(/C=C/c1ccc(Cl)cc1)NCCCCCN1CCCN(C(=O)Nc2ccc(Cl)c(C(F)(F)F)c2)CC1 | 54%
Nc1c(Cl)cc(C(O)CNCCCCCOCCCc2ccc(O)c3ncccc23)cc1Cl.O=C(O)/C=C/C(=O)O (configuration not stated) | 65%
CS(=O)(=O)c1ccc(-c2cnc(N)c(-c3cccc(O)c3)c2)cc1 | 48%
CCOC(=O)CCCOc1c(OC)cc(Cc2cnc(N)nc2N)cc1OC | 10%
CCCCc1ccc2ncc(C(=O)OCC)c(O)c2c1 | 3%
FC(F)(F)c1ccc2[nH]c(-c3ccc(-c4cccc(CN5CCCCC5)c4)cc3)nc2c1.O=C(O)C(F)(F)F | 22%
CC(=O)N/N=C/[C@H](CCc1ccccc1)NC(=O)[C@H](CC(C)C)NC(=O)c1cccc(OCCN2CCOCC2)c1 | 13%
O=C(Nc1cc(Cl)cc(Cl)c1)N[C@H]1CCN(CCCCCNC(=O)C2CC2c2ccc(Cl)c(Cl)c2)C1 (some centres not stated) | 49%
COc1cccc(NC(=O)Cn2c(C)c(C(=O)C(F)(F)F)c3ccccc32)c1 | 2%
